Reference: PubChem BioAssay (Tox21)
Results filed as inconclusive are left out. Active and inactive are the calls of the source. Unless noted, calls follow the shape of the dose curve; as a rule, active = well fitted curve in the direction sought with a large enough effect in the repeat runs; inconclusive = weak or mixed curves; inactive = no such curve, though single readings can be large; an effect the other way counts as inactive or inconclusive.

Experiments:
[1] = target: Peroxisome proliferator-activated receptor delta (Homo sapiens) (UniProt Q03181); assay: qHTS assay to identify small molecule agonists of the peroxisome proliferator-activated receptor delta (PPARd) signaling pathway (AID 743212; calls by dose curve)
Sequence of Peroxisome proliferator-activated receptor delta (Homo sapiens) (Q03181 whole entry, looked up): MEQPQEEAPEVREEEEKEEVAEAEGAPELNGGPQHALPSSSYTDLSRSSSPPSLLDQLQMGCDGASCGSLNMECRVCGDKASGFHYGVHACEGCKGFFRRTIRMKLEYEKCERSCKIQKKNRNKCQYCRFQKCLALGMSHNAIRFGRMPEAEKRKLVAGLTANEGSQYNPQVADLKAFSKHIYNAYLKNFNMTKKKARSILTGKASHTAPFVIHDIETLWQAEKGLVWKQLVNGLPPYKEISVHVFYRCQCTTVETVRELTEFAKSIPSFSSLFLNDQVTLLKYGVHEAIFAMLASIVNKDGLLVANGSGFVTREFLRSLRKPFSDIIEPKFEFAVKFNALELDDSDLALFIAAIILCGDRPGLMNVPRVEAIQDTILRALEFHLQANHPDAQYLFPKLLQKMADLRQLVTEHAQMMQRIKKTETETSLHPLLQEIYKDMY
Outline: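 Steps: seed PPARd-bla HEK293H cells; incubate 5 h, 37 C, 5% CO2; add compounds in DMSO; incubate, 37 C; add LiveBLAzer B/G FRET substrate; hold 2 h at room temperature; measure fluorescence.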

[2] = qHTS assay to identify small molecule antagonists of the peroxisome proliferator-activated receptor delta (PPARd) signaling pathway - cell viability counter screen (AID 743213); also: nearly all actives have a fitted effect of over 50% in size
Outline: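 Cytotoxicity counter screen: CellTiter-Glo luminescence read 30 min after addition, in the same wells as the reporter assay. There, PPARd UAS-bla HEK293H cells (3000/well) were treated 17 h at 37 C with compound and 300 nM L165041.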

[3] = target: Peroxisome proliferator-activated receptor delta (Homo sapiens) (UniProt Q03181); assay: qHTS assay to identify small molecule antagonists of the peroxisome proliferator-activated receptor delta (PPARd) signaling pathway (AID 743215; active = well fitted inhibition curve with a large enough effect in the signal ratio in the repeat runs, not every such curve was filed as active; the % refers to the signal ratio;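 also: cells stimulated with agonist L165041 at 300 nM final during compound exposure; series mostly up to about 62 µM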)
Outline: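 Fluorescence from cleaved LiveBLAzer B/G FRET substrate (2 h, room temperature) reports PPARd-driven beta-lactamase in HEK293H UAS-bla cells. Cells had been treated 17 h at 37 C with compound plus 300 nM final L165041.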

[4] = qHTS assay to identify small molecule agonists of the farnesoid-X-receptor (FXR) signaling pathway - cell viability counter screen (AID 743218); also: nearly all actives have a fitted effect of over 45% in size
Outline: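 Readout: CellTiter-Glo luminescence, 30 min RT, multiplexed after the FXR-bla FRET reading. HEK 293T FXR-UAS-bla cells received compound 5 h post-plating and were incubated 16 h at 37 C.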

[5] = qHTS assay to identify small molecule antagonists of the farnesoid-X-receptor (FXR) signaling pathway - cell viability counter screen (AID 743221; active = well fitted cell-killing curve with a large enough effect in the repeat runs, not every such curve was filed as active; also: nearly all actives have a fitted effect of over 50% in size)
Outline: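 FXR-UAS-bla HEK 293T cells were treated with test compounds plus chenodeoxycholic acid (50 uM final) for 16 h at 37 C. Cell viability in the same wells was then read as CellTiter-Glo luminescence after 30 min at room temperature.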

[6] = qHTS assay to identify small molecule agonists of the vitamin D receptor (VDR) signaling pathway - cell viability counter screen (AID 743224); also: series mostly up to about 63 µM; nearly all actives have a fitted effect of over 50% in size
Outline: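 In parallel with the bla FRET readout, cytotoxicity toward VDR-bla cells after 16 h compound exposure was assessed by CellTiter-Glo, with luminescence recorded after a 30 min room-temperature incubation.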

[7] = qHTS assay to identify small molecule agonists of the NFkB signaling pathway - cell viability counter screen (AID 1159515; calls by dose curve; also: series mostly up to about 61 µM; nearly all actives have a fitted effect of over 55% in size)
Outline: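 Plate 2,000 NFkB-bla ME-180 cells/well; incubate overnight. Add compounds, 5 hr at 37 C. Add FRET substrate, 1.5 hr RT. Add CellTiter-Glo, 30 min RT; read luminescence.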

[8] = qHTS assay to identify small molecule agonists of the endoplasmic reticulum stress response signaling pathway (AID 1159516; active = well fitted activation curve with a large enough effect in the signal ratio in the repeat runs, not every such curve was filed as active; the % refers to the signal ratio)
Outline: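 Beta-lactamase expression from the ER stress response element in HeLa reporter cells is quantified with the LiveBLAzer B/G FRET substrate, read at 405 nm excitation after 2 hr at room temperature, following 5 hr compound treatment at 37 C.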

[9] = qHTS assay to identify small molecule agonists of the endoplasmic reticulum stress response signaling pathway - cell viability counter screen (AID 1159517; calls by dose curve; also: series mostly up to about 61 µM; nearly all actives have a fitted effect of over 50% in size)
Outline: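 After overnight attachment, ESRE-bla HeLa cells were treated with Tox21 library compounds for 5 hr. CellTiter-Glo luminescence, read 30 min post-addition at room temperature, reported viability.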

[10] = qHTS assay to identify small molecule antagonists of the retinoid-related orphan receptor gamma (ROR-gamma) signaling pathway - cell viability counter screen (AID 1159520); also: nearly all actives have a fitted effect of over 50% in size
Outline: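 Cytotoxicity was read from cellular ATP (CellTiter-Glo luminescence) after 16 hr at 37 C with 1 uM doxycycline induction. The inducer was added 2 hr after compound transfer to Tet-on ROR gamma CHO cells.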

[11] = target: Nuclear receptor ROR-gamma (Homo sapiens) (UniProt P51449); assay: qHTS assay to identify small molecule antagonists of the retinoid-related orphan receptor gamma (ROR-gamma) signaling pathway (AID 1159521)
Outline: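 Tet-on RORγ CHO cells carrying a ROR response element–luciferase reporter were pretreated with compounds for 2 h, then induced with 1 uM (final) doxycycline hyclate for 16 h at 37 C. Antagonism was read as decreased ONE-Glo luminescence.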

[12] = qHTS assay to identify small molecule agonists of the AP-1 signaling pathway - cell viability counter screen (AID 1159525; calls by dose curve; also: nearly all actives have a fitted effect of over 55% in size)
Outline: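 Intracellular ATP by Cell Titer Glo luminescence (30 min, RT) in the same ME-180 AP-1-bla wells after the 5 h compound exposure at 37 °C. Normalised to tetra n-octyl ammonium bromide and DMSO controls.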

[13] = qHTS assay to identify small molecule agonists of the AP-1 signaling pathway (AID 1159526; calls by dose curve)
[14] = target: Retinoic acid receptor RXR-alpha (Homo sapiens) (UniProt P19793); assay: qHTS assay to identify small molecule agonists of the RXR signaling pathway (AID 1159527; calls by dose curve; also: nearly all actives have a fitted effect of over 35% in size)
Sequence of Retinoic acid receptor RXR-alpha (Homo sapiens) (P19793 whole entry, looked up): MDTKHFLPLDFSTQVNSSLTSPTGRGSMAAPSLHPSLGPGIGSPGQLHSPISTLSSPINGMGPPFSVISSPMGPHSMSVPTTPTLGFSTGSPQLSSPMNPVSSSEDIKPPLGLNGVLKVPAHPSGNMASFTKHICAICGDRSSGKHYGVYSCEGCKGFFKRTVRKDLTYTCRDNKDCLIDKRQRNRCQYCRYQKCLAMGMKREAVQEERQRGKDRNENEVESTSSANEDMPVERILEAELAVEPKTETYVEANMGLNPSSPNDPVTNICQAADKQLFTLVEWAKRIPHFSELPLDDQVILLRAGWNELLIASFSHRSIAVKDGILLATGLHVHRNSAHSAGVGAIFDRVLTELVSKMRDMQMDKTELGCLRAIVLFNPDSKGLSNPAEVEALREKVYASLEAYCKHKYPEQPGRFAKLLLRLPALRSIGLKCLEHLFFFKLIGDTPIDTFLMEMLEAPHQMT
Outline: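 GeneBLAzer RXR-alpha-UAS-bla HEK 293T cells in medium with 2% charcoal-stripped FBS, pre-incubated 5 hr at 37 C, then exposed to compounds 16 hr. Beta-lactamase reporter read by FRET substrate, 2 hr room temperature, 460/530 nm emission.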

[15] = qHTS assay to identify small molecule agonists of the peroxisome proliferator-activated receptor delta (PPARd) signaling pathway - cell viability counter screen (AID 743211); also: nearly all actives have a fitted effect of over 55% in size
Outline: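 PPARd-bla HEK293H cells (UAS-beta-lactamase reporter) were treated with compounds for 17 h at 37 C. Viability was then read in the same wells by CellTiter-Glo luminescence after 30 min at room temperature.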

[16] = target: Bile acid receptor (Homo sapiens) (UniProt Q96RI1); assay: qHTS assay to identify small molecule antagonists of the farnesoid-X-receptor (FXR) signaling pathway (AID 743217; active = well fitted inhibition curve with a large enough effect in the signal ratio in the repeat runs, not every such curve was filed as active; the % refers to the signal ratio)
Sequence of Bile acid receptor (Homo sapiens) (Q96RI1 whole entry, looked up): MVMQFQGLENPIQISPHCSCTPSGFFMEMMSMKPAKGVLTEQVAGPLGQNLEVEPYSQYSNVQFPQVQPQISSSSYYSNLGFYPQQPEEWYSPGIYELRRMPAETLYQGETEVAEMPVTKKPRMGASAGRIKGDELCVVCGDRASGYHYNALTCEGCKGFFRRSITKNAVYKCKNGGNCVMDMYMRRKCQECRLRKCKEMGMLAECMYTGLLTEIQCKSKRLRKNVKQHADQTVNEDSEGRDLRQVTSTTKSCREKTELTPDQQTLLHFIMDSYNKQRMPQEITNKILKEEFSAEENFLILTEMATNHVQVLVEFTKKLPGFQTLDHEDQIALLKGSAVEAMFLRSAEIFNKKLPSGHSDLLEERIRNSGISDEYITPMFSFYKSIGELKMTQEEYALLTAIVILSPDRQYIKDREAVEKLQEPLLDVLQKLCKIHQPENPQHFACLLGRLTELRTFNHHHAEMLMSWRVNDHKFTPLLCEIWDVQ
Outline: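 FRET fluorescence after 2 h room-temperature LiveBLAzer loading gives the readout. Prior step: FXR-bla HEK 293T cells, seeded and incubated 5 h, received test compounds plus 50 uM final CDCA for 16 h at 37 °C.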

[17] = target: Bile acid receptor (Homo sapiens) (UniProt Q96RI1); assay: qHTS assay to identify small molecule agonists of the farnesoid-X-receptor (FXR) signaling pathway (AID 743220; active = well fitted activation curve with a large enough effect in the signal ratio in the repeat runs, not every such curve was filed as active; the % refers to the signal ratio)
Outline: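 FXR-UAS-bla HEK 293T cells carrying a UAS-driven beta-lactamase reporter were plated for 5 h at 37C/5% CO2, then exposed to DMSO-dissolved Tox21 10K compounds for 16 h at 37C. A LiveBLAzer B/G FRET substrate was loaded for 2 h at room temperature before fluorescence reading.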

[18] = qHTS assay to identify small molecule antagonists of the vitamin D receptor (VDR) signaling pathway - cell viability counter screen (AID 743225); also: nearly all actives have a fitted effect of over 50% in size
Outline: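 VDR-bla HEK 293T cells, 4 h pre-incubation at 37C, then compound plus 1-alpha,25-dihydroxyvitamin D3 (3 nM final) for 16 h. After the beta-lactamase FRET read, CellTiter-Glo was added to the same wells; luminescence after 30 min at room temperature.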

[19] = target: Vitamin D3 receptor (Homo sapiens) (UniProt P11473); assay: qHTS assay to identify small molecule agonists of the vitamin D receptor (VDR) signaling pathway (AID 743222; calls by dose curve)
Sequence of Vitamin D3 receptor (Homo sapiens) (P11473 whole entry, looked up): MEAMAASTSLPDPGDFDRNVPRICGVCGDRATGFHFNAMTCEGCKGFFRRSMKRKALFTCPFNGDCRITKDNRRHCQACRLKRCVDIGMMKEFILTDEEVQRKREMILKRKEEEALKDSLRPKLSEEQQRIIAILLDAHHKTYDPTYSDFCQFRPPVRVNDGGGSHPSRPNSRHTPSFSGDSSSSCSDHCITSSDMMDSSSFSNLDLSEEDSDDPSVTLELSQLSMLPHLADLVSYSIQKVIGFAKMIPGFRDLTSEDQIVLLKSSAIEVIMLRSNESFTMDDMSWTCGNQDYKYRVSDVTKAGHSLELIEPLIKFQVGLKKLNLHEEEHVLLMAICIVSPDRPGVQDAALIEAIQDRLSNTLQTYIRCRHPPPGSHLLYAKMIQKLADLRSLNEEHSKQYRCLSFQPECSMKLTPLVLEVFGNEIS
Outline: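 Following 4 h attachment at 37C, VDR-bla cells (2,000 per well) received DMSO-dissolved compounds or controls. After 16 h incubation, LiveBLAzer B/G FRET substrate was added and fluorescence read 2 h later at room temperature.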

[20] = target: Vitamin D3 receptor (Homo sapiens) (UniProt P11473); assay: qHTS assay to identify small molecule antagonists of the vitamin D receptor (VDR) signaling pathway (AID 743223; active = well fitted inhibition curve with a large enough effect in the signal ratio in the repeat runs, not every such curve was filed as active; the % refers to the signal ratio)
Outline: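 VDR-bla cells were plated, incubated 4 h at 37C, then given compound and 1alpha,25-dihydroxyvitamin D3 (3 nM final). After 16 h at 37C, LiveBLAzer B/G FRET substrate was added for 2 h at room temperature and fluorescence read.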

Measured: Potency

CC(C)C(C)C
inactive: [1] | [2] | [3] | [4] | [5] | [6] | [7] | [8] | [9] | [10] | [11] | [12] | [13] | [14]

C=CCCCCCCCCOC(C)=O
inactive: [15] | [16] | [4] | [17] | [5] | [6] | [18] | [7] | [8] | [9] | [10] | [11] | [12] | [13] | [14]

CCC(C)SSC(C)CC (centres undefined)
inactive: [15] | [2] | [4] | [5] | [19] | [20] | [6] | [7] | [8] | [9] | [10] | [11] | [12] | [13] | [14]

CC(=O)OCC(=O)[C@@]1(O)CC[C@H]2[C@@H]3CCC4=CC(=O)C=C[C@]4(C)[C@H]3[C@@H](O)C[C@@]21C
inactive: [15] | [1] | [2] | [4] | [5] | [20] | [7] | [8] | [9] | [10] | [11] | [12] | [13] | [14]

CC(=O)Nc1ccc(OCCOCCOc2ccc(NC(C)=O)cc2)cc1
inactive: [15] | [2] | [4] | [5] | [6] | [18] | [7] | [8] | [9] | [10] | [11] | [12] | [13] | [14]

CCOC(=O)CN1CCCC1=O
inactive: [15] | [2] | [3] | [4] | [5] | [19] | [20] | [6] | [7] | [8] | [9] | [10] | [11] | [12] | [13] | [14]

O=S(=O)(O)CC(O)CCl (centres undefined)
inactive: [15] | [1] | [2] | [16] | [4] | [17] | [5] | [20] | [6] | [18] | [7] | [8] | [9] | [10] | [11] | [12] | [13] | [14]

CCOC(=O)COc1ccc2c(C)c(CCN(CC)CC)c(=O)oc2c1Cl
inactive: [15] | [2] | [16] | [4] | [17] | [5] | [19] | [6] | [18] | [7] | [8] | [9] | [10] | [11] | [12] | [13] | [14]

N#CC1(N)CCCCC1
inactive: [15] | [2] | [4] | [5] | [19] | [20] | [6] | [18] | [7] | [8] | [9] | [10] | [11] | [12] | [13] | [14]
